Here are results for 39 compounds from PubChem BioAssay (Tox21).

Results filed as inconclusive are left out. A number with no mark means an inactive call. Calls of active or inactive are those of the source. Unless noted, calls follow the shape of the dose curve; as a rule, active = well fitted curve in the direction sought with a large enough effect in the repeat runs; inconclusive = weak or mixed curves; inactive = no such curve, though single readings can be large; an effect the other way counts as inactive or inconclusive.
% is scaled to controls: 0 for no effect and ±100 for the full control effect.

Peroxisome proliferator-activated receptor gamma (Homo sapiens), sequence (P37231 whole entry, looked up): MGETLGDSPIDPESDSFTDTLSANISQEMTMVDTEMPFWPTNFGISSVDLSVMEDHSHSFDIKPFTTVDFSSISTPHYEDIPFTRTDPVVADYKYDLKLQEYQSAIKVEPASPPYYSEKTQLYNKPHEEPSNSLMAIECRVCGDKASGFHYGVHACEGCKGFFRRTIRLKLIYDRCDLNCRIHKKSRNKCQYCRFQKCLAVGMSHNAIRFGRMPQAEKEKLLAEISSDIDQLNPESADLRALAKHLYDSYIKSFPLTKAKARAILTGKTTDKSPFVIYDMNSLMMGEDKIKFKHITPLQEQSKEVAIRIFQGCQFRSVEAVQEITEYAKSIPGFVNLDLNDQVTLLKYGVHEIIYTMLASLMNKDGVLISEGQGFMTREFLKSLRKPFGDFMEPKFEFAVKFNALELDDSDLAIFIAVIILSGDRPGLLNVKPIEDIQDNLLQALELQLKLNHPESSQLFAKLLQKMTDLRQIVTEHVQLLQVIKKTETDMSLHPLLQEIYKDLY

The target in the first experiment is Aryl hydrocarbon receptor (Homo sapiens) (UniProt P35869). Kind of experiment: qHTS assay to identify small molecule that activate the aryl hydrocarbon receptor (AhR) signaling pathway (AID 743085).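 Also: HG2L7.5c1 human HepG2 liver cells with stably integrated DRE-driven firefly reporter; nearly all actives have a fitted effect of over 15% in size.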 The settings on record: HepG2 AhR-luc (HG2L7.5c1), luciferase, 24 h; series mostly up to 70.3 µM; activation: at the top concentration. Summed up: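 24 h compound exposure, 37C, HepG2-derived HG2L7.5c1 cells with DRE-responsive luciferase. Readouts: fluorescence viability, then luminescence at room temperature after 30 min.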
Aryl hydrocarbon receptor (Homo sapiens), sequence (P35869 whole entry, looked up): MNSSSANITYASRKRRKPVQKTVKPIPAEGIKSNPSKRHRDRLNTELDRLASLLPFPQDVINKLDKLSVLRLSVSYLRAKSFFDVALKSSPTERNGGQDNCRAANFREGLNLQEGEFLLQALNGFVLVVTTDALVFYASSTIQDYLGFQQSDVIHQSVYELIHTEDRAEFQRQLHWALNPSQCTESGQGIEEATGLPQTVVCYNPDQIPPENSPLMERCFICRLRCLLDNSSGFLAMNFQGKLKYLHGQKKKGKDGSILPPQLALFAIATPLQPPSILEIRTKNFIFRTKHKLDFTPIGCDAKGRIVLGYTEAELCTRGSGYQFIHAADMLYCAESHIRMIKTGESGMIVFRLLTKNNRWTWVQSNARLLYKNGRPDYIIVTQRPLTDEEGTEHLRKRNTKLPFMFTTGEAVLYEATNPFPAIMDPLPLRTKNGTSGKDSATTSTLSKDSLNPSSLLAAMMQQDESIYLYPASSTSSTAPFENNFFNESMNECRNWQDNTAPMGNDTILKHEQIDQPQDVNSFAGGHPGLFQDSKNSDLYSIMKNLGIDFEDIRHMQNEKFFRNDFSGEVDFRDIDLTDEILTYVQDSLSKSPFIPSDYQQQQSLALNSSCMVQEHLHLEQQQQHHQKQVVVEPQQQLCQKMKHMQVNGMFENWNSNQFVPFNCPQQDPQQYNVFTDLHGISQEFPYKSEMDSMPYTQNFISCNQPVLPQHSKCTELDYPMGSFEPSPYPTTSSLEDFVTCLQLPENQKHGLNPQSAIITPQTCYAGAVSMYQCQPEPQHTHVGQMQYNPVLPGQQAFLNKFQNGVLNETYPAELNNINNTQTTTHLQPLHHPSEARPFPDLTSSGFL
In general terms: In qHTS, concentration-response curves come from the screen itself.
On to `O=P(O)(O)OC[C@H]1O[C@](O)(COP(=O)(O)O)[C@@H](O)[C@@H]1O`, for which the “activation” value is -0.849%.
Consider `CC(=O)O[C@]1(C(C)=O)CC[C@H]2[C@@H]3CCC4=CC(=O)CC[C@]4(C)[C@@]3(F)[C@@H](O)C[C@@]21C`, for which the “activation” value is 1.68%.
Regarding `CCN(CC)CCC(=O)N1c2ccccc2Sc2ccc(C(F)(F)F)cc21`, the “activation” value was -5.02%.
As for `CCCCC(=O)N(Cc1ccc(-c2ccccc2-c2nn[nH]n2)cc1)[C@@H](C(=O)O)C(C)C`, the “activation” value was -1.33%.
As for `CCCCCCCCCCCC(=O)N(CCO)CCO`, the “activation” value is 6.06%.
For `O=C(O)c1cc(N=Nc2ccc(O)c(C(=O)O)c2)ccc1O`, the “activation” value is -0.55%.

System in the next experiment: not listed separately
Kind of experiment: qHTS assay to identify small molecule that activate the aryl hydrocarbon receptor (AhR) signaling pathway - cell viability counter screen (AID 743086). Also: nearly all actives have a fitted effect of over 45% in size. Also: potency is read from the fitted curve at half-maximal effect.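 As to viability change, negative = cytotoxic: HepG2 liver cells carrying the AhR DRE luciferase reporter.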 The settings on record: HepG2-AhR-luc viability, CellTiter-Fluor, 24 h; series mostly up to 70.3 µM; viability change, negative = cytotoxic: at the top concentration. Summed up: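 HepG2-AhR-luc (HG2L7.5c1) cells, 4000/well, were preincubated 5 h at 37C, exposed to compound in qHTS format for 24 hr at 37C, then given CellTiter-Fluor for 30 min; viability was read as fluorescence in the reporter wells.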
As for `O=C(O)c1nc(=O)[nH]c(=O)[nH]1`, the “viability change, negative = cytotoxic” value is 11.4%.
As for `CC(=O)N=c1sc(S(N)(=O)=O)nn1C`, the “viability change, negative = cytotoxic” value was 6.14% [at 32.5 µM].
As to `C[N@+]12CCCC[C@@H]1CCC(=C(c1cccs1)c1cccs1)C2`, the “viability change, negative = cytotoxic” value was 14.5%.
`CC[C@@]1(O)C[C@H](O[C@H]2C[C@H](N(C)C)[C@H](O[C@H]3C[C@H](O)[C@H](O[C@H]4CCC(=O)[C@H](C)O4)[C@H](C)O3)[C@H](C)O2)c2c(cc3c(c2O)C(=O)c2c(O)cccc2C3=O)[C@H]1C(=O)OC`: the Potency was 0.668 µM (active).
Take `CC1(C)S[C@@H]2[C@H](NC(=O)C(C(=O)O)c3ccsc3)C(=O)N2[C@H]1C(=O)O` (some centres not stated): the “viability change, negative = cytotoxic” value is 16.4%.
`COc1cc(-c2ccc(-[n+]3nc(-c4ccccc4)nn3-c3ccc([N+](=O)[O-])cc3)c(OC)c2)ccc1-[n+]1nc(-c2ccccc2)nn1-c1ccc([N+](=O)[O-])cc1`: the Potency is 26.6 µM (active).
On to `CC(C)[C@@H]1CC[C@@H](C)C[C@H]1OC(=O)c1ccccc1O`, for which the “viability change, negative = cytotoxic” value was 8.2%.
Regarding `CC(C)[C@@H](N)C(=O)O`, the “viability change, negative = cytotoxic” value is 17.2%.
Turning to `COc1ccc(C[C@H](C)NC[C@@H](O)c2ccc(O)c(NC=O)c2)cc1`, the “viability change, negative = cytotoxic” value is -29.8%.
As for `CCCCCCCCCCCCCCCC(=O)OCC(COC(=O)CCCCCCCCCCCCCCC)OC(=O)CCCCCCCCCCCCCCC`, the “viability change, negative = cytotoxic” value was -1.31%.
With `CCOC(=O)[C@H](CS)NCCN[C@@H](CS)C(=O)OCC`, the “viability change, negative = cytotoxic” value is 3.96%.
For `O=C(O)c1ccc(NC(=O)[C@H](Cc2ccc(O)cc2)NC(=O)c2ccccc2)cc1`, the “viability change, negative = cytotoxic” value is -0.921%.
As to `Clc1cc(Cl)c(OCC#CI)cc1Cl`, the Potency is 26.6 µM (active).
Consider `FC(F)(F)C(F)(F)C(F)(F)C(F)(F)C(F)(F)C(F)(F)F`, for which the “viability change, negative = cytotoxic” value was -0.973%.
On to `CCC(Cc1c(I)cc(I)c(O)c1I)C(=O)O` (configuration not stated), for which the “viability change, negative = cytotoxic” value is -0.958%.
`CCCCCCCCCCCCOCCCN`: the “viability change, negative = cytotoxic” value was -2.4%.
In the case of `C=CCOc1ccc(CC(=O)O)cc1Cl`, the “viability change, negative = cytotoxic” value was -4.47%.
Same read-out and setting: for `CCCCC(=O)N(Cc1ccc(-c2ccccc2-c2nn[nH]n2)cc1)[C@@H](C(=O)O)C(C)C` the value was 5.2%.
On to `CN=C1C=CC(=C(c2ccc(N(C)C)cc2)c2ccc(N(C)C)cc2)C=C1`, for which the Potency is 6.68 µM (active).
Take `O=C(O)c1cc(N=Nc2ccc(O)c(C(=O)O)c2)ccc1O`: the “viability change, negative = cytotoxic” value was -20.3%.

A further experiment has as its target Peroxisome proliferator-activated receptor gamma (Homo sapiens) (UniProt P37231). Description: qHTS assay to identify small molecule agonists of the peroxisome proliferator-activated receptor gamma (PPARg) signaling pathway (AID 743094; active = well fitted activation curve with a large enough effect in the signal ratio in the repeat runs, not every such curve was filed as active; the % refers to the signal ratio). The settings on record: HEK293H PPARg-UAS-bla, beta-lactamase FRET ratio, 17 h; series mostly up to 57 µM; activation: at the top concentration. Summed up: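 GeneBLAzer PPARg UAS-bla HEK293H cells carrying a stably integrated beta-lactamase reporter were pre-incubated 5 h at 37C, then exposed to compounds in DMSO for 17 h at 37C; LiveBLAzer B/G FRET substrate was added for 1 h at room temperature and fluorescence read.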
For `CC(=O)N=c1sc(S(N)(=O)=O)nn1C`, the “activation” value is -2.21% [at 26.2 µM].
Take `C[N@+]12CCCC[C@@H]1CCC(=C(c1cccs1)c1cccs1)C2`: the “activation” value is -4.81%.
For `C/C1=C2N=C(/C=C3N=C(/C(C)=C4\[N-][C@@](C)([C@@H]5N=C1[C@](C)(CCC(=O)NCC(C)OP(=O)(O)O[C@H]1[C@@H](O)[C@@H](n6cnc7cc(C)c(C)cc76)O[C@@H]1CO)[C@H]5CC(N)=O)[C@@](C)(CC(N)=O)[C@@H]4CCC(N)=O)[C@@](C)(CC(N)=O)[C@@H]\3CCC(N)=O)C(C)(C)[C@@H]/2CCC(N)=O.CC(=O)O.[Co]` (some centres not stated), the “activation” value was 1.9%.
As to `CC1(C)S[C@@H]2[C@H](NC(=O)C(C(=O)O)c3ccsc3)C(=O)N2[C@H]1C(=O)O` (some centres not stated), the “activation” value was 1.65%.
For the compound `CCCCC/C=C\CCC(=O)N[C@H]1[C@H](Oc2c3cc4cc2Oc2ccc(cc2Cl)[C@@H](O[C@@H]2O[C@H](CO)[C@@H](O)[C@H](O)[C@H]2NC(C)=O)[C@@H]2NC(=O)[C@H](NC(=O)[C@@H]4NC(=O)[C@H]4NC(=O)[C@@H](Cc5ccc(c(Cl)c5)O3)NC(=O)[C@H](N)c3ccc(O)c(c3)Oc3cc(O)cc4c3)c3ccc(O)c(c3)-c3c(O[C@H]4O[C@H](CO)[C@@H](O)[C@H](O)[C@@H]4O)cc(O)cc3[C@@H](C(=O)O)NC2=O)O[C@H](CO)[C@@H](O)[C@@H]1O`, the “activation” value was 3.23%.
Consider `O=C(O)C1=C(CSc2nnnn2CS(=O)(=O)O)CS[C@@H]2[C@H](NC(=O)[C@H](O)c3ccccc3)C(=O)N12`, for which the “activation” value was 1.62%.
Same read-out and setting: for `CCOc1ccc(N=Nc2ccc(N)cc2N)cc1` the value was 1.14%.
Take `O=C(O)[C@H]1/C(=C/CO)O[C@@H]2CC(=O)N21`: the “activation” value is -7.4%.
As for `CNCC(O)c1ccc(OC(=O)C(C)(C)C)c(OC(=O)C(C)(C)C)c1` (configuration not stated), the “activation” value was 0.761% [at 26.2 µM].
Turning to `CCOC(=O)O[C@]1(C(=O)COC(=O)CC)CC[C@H]2[C@@H]3CCC4=CC(=O)C=C[C@]4(C)[C@H]3[C@@H](O)C[C@@]21C`, the “activation” value is 6.77% [at 26.2 µM].
The same measure, in the same setting: the figure for `CC[C@H](C)[C@@H]1NC(=O)[C@H](Cc2ccc(O)cc2)NC(=O)[C@@H](N)CSSC[C@@H](C(=O)N2CCC[C@H]2C(=O)N[C@@H](CC(C)C)C(=O)NCC(N)=O)NC(=O)[C@H](CC(N)=O)NC(=O)[C@H](CCC(N)=O)NC1=O` is 3.73%.
On to `NS(=O)(=O)c1cc2c(cc1Cl)NC(Cc1ccccc1)NS2(=O)=O` (configuration not stated), for which the “activation” value was 0.545%.
Regarding `C[N+]1(C)[C@@H]2CC(OC(=O)C(O)(c3cccs3)c3cccs3)C[C@H]1[C@@H]1O[C@@H]12` (some centres not stated), the “activation” value was 0.457%.
`CC(C)[C@@H]1CC[C@@H](C)C[C@H]1OC(=O)c1ccccc1O`: the “activation” value was 0.311%.
With `CC(C)[C@@H](N)C(=O)O`, the “activation” value was 4.46%.
Consider `CC(C)(C)CC(C)(C)c1cc(Cc2cc(C(C)(C)CC(C)(C)C)cc(-n3nc4ccccc4n3)c2O)c(O)c(-n2nc3ccccc3n2)c1`, for which the “activation” value is -1.97%.
Same read-out and setting: for `COc1ccc(C[C@H](C)NC[C@@H](O)c2ccc(O)c(NC=O)c2)cc1` the value was 1.83%; for `CCCCCCCCCCCCCCCC(=O)OCC(COC(=O)CCCCCCCCCCCCCCC)OC(=O)CCCCCCCCCCCCCCC`, 3.57%; for `CCOC(=O)[C@H](CS)NCCN[C@@H](CS)C(=O)OCC`, 4.37%.
Regarding `CCN(CC)CCOCCOC(=O)C(CC)(CC)c1ccccc1`, the “activation” value is -1.77%.
Turning to `CC(=O)N(CC(C)C(=O)O)c1c(I)cc(I)c(N)c1I` (configuration not stated), the “activation” value is 0.0788% [at 26.2 µM].
Same read-out and setting: the figure for `O=C(O)c1ccc(NC(=O)[C@H](Cc2ccc(O)cc2)NC(=O)c2ccccc2)cc1` is -0.847%; for `CC(=O)Nc1ccc(OC(=O)c2ccccc2O)cc1` it is 1.24%; for `FC(F)(F)C(F)(F)C(F)(F)C(F)(F)C(F)(F)C(F)(F)F` it is 1.88%.
Still for that read-out and setting: the figure for `O=C(OC[C@H]1O[C@](O)(COC(=O)c2cccnc2)[C@@H](OC(=O)c2cccnc2)[C@@H]1OC(=O)c1cccnc1)c1cccnc1` is 2.52%.
Take `O=P(O)(O)OC[C@H]1O[C@](O)(COP(=O)(O)O)[C@@H](O)[C@@H]1O`: the “activation” value was 3.96%.
The same measure, in the same setting: the figure for `CC(=O)O[C@]1(C(C)=O)CC[C@H]2[C@@H]3CCC4=CC(=O)CC[C@]4(C)[C@@]3(F)[C@@H](O)C[C@@]21C` is -0.0985%; for `CCN(CC)CCC(=O)N1c2ccccc2Sc2ccc(C(F)(F)F)cc21` it is -8.02%; for `CCCCC(=O)N(Cc1ccc(-c2ccccc2-c2nn[nH]n2)cc1)[C@@H](C(=O)O)C(C)C` it is -0.952%.
Regarding `CCCCCCCCCCCC(=O)N(CCO)CCO`, the “activation” value is -9.22%.
As to `O=C(O)c1cc(N=Nc2ccc(O)c(C(=O)O)c2)ccc1O`, the “activation” value was -0.208%.
